Results as given in PubChem BioAssay (NCI).
This is part of a sample that, as a whole, favours compounds with a hit. Of some 83,000 tested, about 20% had one in any assay.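 Each cell line was grown in a 96-well plate and treated with one concentration of compound for 48 hours. Values below 10 were considered active.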 A number with no mark means an inactive call. Calls of active or inactive are those of the source.

Assays:
Experiment in all cases: NCI-60 one-dose screen, 48 h (100 = growth as untreated, 0 = no growth, -100 = all killed)
Details in all cases: 10 µM unless noted
T-47D breast = system: T-47D breast
BT-549 breast = system: BT-549 breast
MDA-MB-435 melanoma = system: MDA-MB-435 melanoma
SW-620 colon = system: SW-620 colon
MCF7 breast = system: MCF7 breast
HCT-116 colon = system: HCT-116 colon
HCC-2998 colon = system: HCC-2998 colon
KM12 colon = system: KM12 colon

Row | Compound | growth (T-47D breast) | growth (BT-549 breast) | growth (MDA-MB-435 melanoma) | growth (SW-620 colon) | growth (MCF7 breast) | growth (HCT-116 colon) | growth (HCC-2998 colon) | growth (KM12 colon)
1 | C=C1C(=O)O[C@H]2[C@H]1CC/C(COC(=O)CCCc1c[nH]c3ccccc13)=C\CC[C@@]1(C)O[C@@H]21 | 57.3% | 41.1% | 60.3% | 24.9% | 11% | -77.5% (active) | 102% | 85.7%
2 | CCSc1ccc2c(c1)N(CCCN1CCN(C)CC1)c1ccccc1S2 | 47% | 73.2% | -15.1% (active) | 45.5% | 20.5% | 21.9% | 13.4% | 4.74% (active)
3 | COc1ccc(-c2ncc(-c3ccccc3)[nH]2)cc1OC | 102% | 240% | 104% | 108% | 83.6% | 117% | 120% | 105%
4 | CCCCCCCCCCCCCCCC(=O)OC[C@@]1(O)C[C@@]23CC[C@@H]4C(C)(C)CCC[C@@]4(C)[C@@H]2CC[C@H]1C3 | 83.5% | 86.7% | 107% | 108% | 60.5% | -79.1% (active) | 118% | 111%
5 | COc1cc2ncnc(Nc3ccc(C(=O)/C=C/c4ccc(C(F)(F)F)cc4F)cc3)c2cc1OC | 131% | 93.6% | 84.2% | 110% | 64.6% | -62.7% (active) | 109% | 83.4%
6 | Fc1ccc(C2CC(c3cccc(Nc4ccncc4)c3)=NN2c2ccccc2)cc1 (centres undefined) | 71% | 87.7% | -54.8% (active) | -65.4% (active) | 8.89% (active) | 61.9% | 3.99% (active) | 8.85% (active)
7 | COc1ccc(Cn2nc3c(c2-c2cc(OC)c(OC)c(OC)c2)-c2oncc2CC3)cc1 | 79.3% | 88.9% | 0.861% (active) | 86% | 69.9% | 81.4% | 77.5% | 70.9%
8 | CCOC(=O)N1CCc2c(sc3nc4nc[nH]n4c(=O)c23)C1 | 88.9% | 95.8% | 103% | 102% | 93.5% | 95.7% | 98.6% | 97.1%
9 | COc1cc(COC(=O)CCCCC[P+](c2ccccc2)(c2ccccc2)c2ccccc2)c(OC)c2c1OCO2 | 14.7% | 55.5% | 41.8% | 58% | 47.7% | 33.2% | 64.9% | 36.1%
10 | CC1(C)[C@H](O)CC[C@]2(C)[C@@H]1CC[C@@]13C[C@@H](CC[C@H]12)[C@@](O)(CO)C3 | 105% | 90.3% | 107% | 108% | 99.3% | -70.1% (active) | 105% | 116%
11 | CN1CCN(c2cc(F)c(NC3=C(Cl)C(=O)c4ncccc4C3=O)c(F)c2)CC1 | -32.5% (active) | 80.5% | -75.8% (active) | -76.6% (active) | -58.2% (active) |  | 61.9% | 82.4%
12 | c1ccc(Cn2nc3c(c2-c2ccccc2)-c2oncc2CC3)cc1 | 80.9% | 88% | 89.2% | 106% | 82.5% | 94.2% | 97.8% | 99.6%
13 | Clc1cc(Cl)cc(N2N=C(c3cccc(Nc4ccncc4)c3)CC2c2ccccc2)c1 (centres undefined) | 77.7% | 78.2% | -38.9% (active) | -68.6% (active) | -11% (active) | 38.7% | -58.8% (active) | -8.16% (active)
14 | CC(=O)O[C@H]1CC[C@@]2(C)[C@@H](CC[C@@H]3[C@@H]2CC[C@@]2(C)[C@H]3CC[C@]2(O)C(C)=O)C1 | 103% | 92.5% | 104% | 104% | 105% | 99.1% | 96.5% | 107%
15 | O=C(O)C(/C=C/c1ccco1)=N\Nc1nc(-c2ccc(Cl)cc2)cs1 | 66.6% | 63.8% | 45.7% | 71.5% | 71.9% | 26.3% | 49% | 62.2%
16 | COc1ccc(C(=O)c2cc3c(N)c(C(=O)Nc4ccc(Cl)cc4)sc3nc2C)cc1 | 66.4% | 79.5% | 57.2% | 64.3% | 61.8% | 54.6% | 91.6% | 70.2%
17 | C=Cc1cc[n+](CCCCCCCCCCCC)cc1 | 131% | 116% | 104% | 100% | 106% | 97.6% | 110% | 104%
18 | COc1ccc(C(=O)/C=C/c2ccc(OCc3ccccc3)c(OC)c2)cc1OC | 47.4% | 51.8% | 61% | 12.9% | 22.5% | 18.2% |  | 36.5%
19 | Cn1c(COC(=O)NCCc2ccccn2)nc2c(N3CCOCC3)nc(Cl)nc21 | -2.17% (active) | 2.36% (active) | -83.3% (active) | -86.2% (active) | -43.5% (active) |  | 37.5% | 44.3%
20 | COc1ccc(CNC(=O)COc2ccc(/C=N/Nc3nc4ccccc4s3)cc2)cc1 | 14.7% | 12.9% | 7.82% (active) | 38.6% | 42.1% | 10.6% | 53.5% | 1.51% (active)
21 | Cc1cccc(Oc2ccc(Nc3ncnc4ccc(NC(=O)CN(C)C)cc34)cc2Cl)c1 | 39.4% | 72.9% | 34.5% | 12.6% | 22.7% | 21.4% | 13.3% | 35.1%
22 | Cc1ccc(S(=O)(=O)Nc2ccc(Cl)cc2)cc1 | 106% | 106% | 101% | 105% | 93.7% |  | 104% | 105%
23 | COc1ccc2c(c1)OC1=C(C(=O)OC1)C2c1cc(OC)c(OC)c(OC)c1 (centres undefined) | 66.3% | 34.5% | -38.5% (active) | 23.2% | 27.1% | 19.3% | 6.19% (active) | 13.1%
24 | O=C(OCc1nc2nc(Cl)nc(N3CCOCC3)c2[nH]1)n1ccnc1 | -49.2% (active) | 9.52% (active) | -55.1% (active) | -59.1% (active) | 4.72% (active) | -82.4% (active) | 65.3% | 13.7%
25 | CN1CCN(Cc2ccc(NC(=O)c3cncc(C#Cc4cnccc4C(F)(F)F)c3)cc2C(F)(F)F)CC1 | 92.2% | 91.8% | 54.7% | 62.8% | 49% | 29.1% | 65.7% | 20.8%
26 | COc1nc(N)nc(-n2c(-c3ccc(C)cc3)nc3ccccc32)c1NCc1ccc(C)cc1 | 79% | 101% | 102% | 98.1% | 91.8% | 84.5% | 103% | 89.6%
27 | O=C1c2cccnc2C(=O)c2nc3cc(N4CCN(C5CC5)CC4)ccc3nc21 | 22.5% | -93.7% (active) | -87.4% (active) | -37.8% (active) | -56.1% (active) | 0.851% (active) | -80.8% (active) | 9.27% (active)
28 | CN1C(=O)N(C)[C@H]2NC(NN)=N[C@H]21 | 91.7% | 101% | 101% | 103% | 97.8% |  | 102% | 105%
